The values that follow come from PubChem BioAssay (NCATS).

Molecules are shown by their SMILES. Results filed as inconclusive are left out. A call without a number means that no potency is given here. Calls of active or inactive are those of the source. The call rests on the fitted dose curve; in most records, active means well fitted inhibition curve with a large enough effect; inconclusive means small, poorly fitted or top-dose-only effect; inactive means no such curve, though single readings can be large or run the other way.

The test has as its system Zika virus NS2B-NS3 protease (linked construct). Description: Primary screen NINDS Rhodamine qHTS for Zika virus inhibitors (AID 1347160). Further: nearly all actives have a fitted effect of over 55% in size. In outline: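 Enzyme (25 nM, linked NS2B-NS3) was preincubated 15 min with compound in 10 mM Tris-HCl pH 8.0, 0.01% Tween 20. Rhodamine110 substrate (1.5 microM) was then added and fluorescence read at start and after 15 min.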
Background: qHTS replaces the single test concentration by a dilution series.

As to `CC(NC(=O)[C@H](Cc1ccccc1)NC(=O)OCc1ccccc1)C(=O)CF` (stereo partly specified), the Potency result is “inactive”.

Take `COc1cc(C(C)=O)ccc1O[C@@H]1O[C@H](CO)[C@@H](O)[C@H](O)[C@H]1O`: the Potency entry is “inactive”.

Consider `C[C@H]1CC[C@@]2(OC1)O[C@H]1CC3C4CC[C@H]5C[C@@H](O)CC[C@]5(C)C4CC(=O)[C@]3(C)[C@H]1[C@@H]2C` (stereo partly specified), for which the Potency entry is “inactive”.

Regarding `OC[C@H]1O[C@@H](OCCc2ccccc2)[C@H](O)[C@@H](O)[C@@H]1O`, the Potency result was “inactive”.

Turning to `CC(=O)N[C@H]1[C@H](O[C@H]2CC[C@]3(C)C4CC=C5[C@@H]6CC(C)(C)CC[C@]6(C(=O)O)[C@H](O)C[C@@]5(C)[C@]4(C)CC[C@H]3C2(C)C)O[C@H](CO)[C@@H](O)[C@@H]1O` (stereo partly specified), the Potency result is “inactive”.

Consider `CC(C)C1CCC(CO)=CC1/C=C(\CO)C(=O)OCC1(O)CCC(C(C)C)C2C=C(C(=O)O)COC(=O)C21` (stereo unspecified), for which the Potency entry is “inactive”.

As to `C[C@@H]1O[C@@H](OC2C(O[C@H]3[C@H](O[C@H]4CC[C@@]5(C)C(CC[C@]6(C)C5CC=C5C7CC(C)(C)CC(O)[C@]7(C)CC[C@]56C)C4(C)C)O[C@H](C(=O)O)[C@@H](O)[C@@H]3O)OC(CO)C(O)C2O)[C@H](O)[C@H](O)[C@H]1O` (stereo partly specified), the Potency result was “inactive”.

Consider `O=C(O)c1ccnc2cc(-c3nc4ccccc4n3CCN3CCCCC3)sc12`, for which the Potency result was “inactive”.

In the case of `CC1=C2C[C@@]3(C)[C@@H](CCC[C@@H]3C)C[C@@]2(O)OC1=O`, the Potency entry was “inactive”.

`CC(C/C=C/C(C)(C)O)C1CCC(C)(O)C(O)C1` (stereo unspecified): the Potency entry was “inactive”.

As for `C=C(COC(=O)CC(C)C)C1Cc2cc(C(C)=O)ccc2O1` (stereo unspecified), the Potency entry is “inactive”.
